PubChem BioAssay AID2546 (National Center for Advancing Translational Sciences (NCATS), 2010)
About 11,000 (3.5%) of roughly 310,000 compounds were called active. Roughly 8% stayed inconclusive and do not appear here. Calls come from the whole dose curve; as a rule, active = well fitted inhibition curve with a large enough effect; inconclusive = small, poorly fitted or top-dose-only effect, or effect the other way; inactive = flat fitted curve, though single readings scatter. What follows is part of a selection rich in actives, with near analogues and random picks from the rest.

experiment: VP16 counterscreen qHTS for inhibitors of ROR gamma transcriptional activity; settings: Drosophila S2 Gal4-VP16 UAS-luciferase, luminescence, 20 h; series mostly up to 53.6 µM; activity, negative = inhibition: at the top concentration;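 note: Gal4-VP16 expression switched on by copper sulfate through the metallothionein promoter; nearly all actives have a fitted effect of over 50% in size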
% is set by controls: 0 for no effect and ±100 for the full control effect; potency is the fitted concentration of half-maximal effect.

Structure (SMILES)	activity, negative = inhibition	Potency
Cc1cc(=O)[nH]c(Nc2cccc(Br)c2)n1	-6.76% (inactive)	–
CCC(C)c1ccc(NC(=S)NCc2ccccn2)cc1 (centres undefined)	–	8.91 µM (active)
CCOC(=O)/C(C#N)=C/c1ccc(N2CCCCC2)cc1	-4.63% (inactive)	–
CCc1cccc(OC2OC(CO)C(O)C(O)C2NC(C)=O)c1 (centres undefined)	3.54% (inactive)	–
COc1cccc(/C=C2\Sc3ccc(C(=O)NCC4CCCO4)cc3N(C)C2=O)c1 (centres undefined)	6.5% (inactive)	–
Cc1nn2c(NCCN(C)C)c3c(nc2c1-c1ccccc1)CCC3	–	0.794 µM (active)
CCn1cc(C(=O)NCC(=O)NC(C)(C)CO)c(=O)c2cc3c(cc21)OCO3	-2.53% (inactive)	–
COc1ccccc1N1CCN(C(=O)CCS(=O)(=O)c2ccc3c(c2)NC(=O)C(C)S3)CC1 (centres undefined)	-26.4% (inactive)	–
CC(=O)[C@@]12O[C@@H]1C[C@H]1[C@@H]3CC[C@H]4C[C@@H](O)CC[C@]4(C)[C@H]3CC[C@@]12C	-3.05% (inactive)	–
CCOC(=O)c1c(NC(=S)NC)sc2c1CCCC2	–	1.41 µM (active)
O=C(C1CC(=O)N(c2ccc(Br)cc2)C1)N1CCCC1 (centres undefined)	2.91% (inactive)	–
O=C(CNc1cccc(S(=O)(=O)N2CCCCC2)c1)Nc1ccccc1F	-17.1% (inactive)	–
CCC(=O)c1ccc(OC(=O)/C=C/c2cc(OC)c(OC)c(OC)c2)cc1	-0.143% (inactive)	–
CCOC(=O)c1c(-c2ccc(C)cc2)csc1/N=C(\C)C1=C(O)c2ccccc2C1=O	–	inactive
O=C(Nc1cccc(F)c1)NC1CCCCCCC1	17.7% (inactive)	–
COc1ccccc1NC(=S)N1CCN(c2ccc(F)cc2)CC1	-3.46% (inactive)	–
CN1CCN(C(=O)CCc2nc(-c3ccc(Cl)cc3)no2)CC1	20.9% (inactive)	–
COc1ccc(/C=C2\SC(=O)N(CCC(=O)NCCCn3ccnc3)C2=O)cc1	0.385% (inactive)	–
O=C(NCCc1ccccc1Cl)C1CCC(=O)N(CCCc2ccccc2)C1 (centres undefined)	-8.62% (inactive)	–
Cc1ccnc(-n2sc3ccccc3c2=O)n1	–	11.2 µM (active)
COc1ccc(CS(=O)/C(Cl)=C(/Cl)C(=O)Nc2ccc(OC)nc2)cc1 (centres undefined)	–	3.98 µM (active)
S=C(NCCCc1ccccc1)Nc1ccc(Br)cc1	–	10 µM (active)

Structure (SMILES)	activity, negative = inhibition	Potency
COCCN(CC(=O)Nc1ccccc1C)S(=O)(=O)c1ccc(S(=O)(=O)N2CCCC2)cc1	-1.46% [at 0.365 µM] (inactive)	–
Cc1ccc(CSCC2Nc3ccc(C(=O)N4CCN(c5ccc(F)cc5)CC4)cc3NC2=O)cc1 (centres undefined)	0.0449% (inactive)	–
Brc1ccccc1C1N=C(c2ccccc2)NO1 (centres undefined)	-7.34% (inactive)	–
CCn1cc(CN2CCN(CC(C)(C)C)C(CCO)C2)c2ccccc21 (centres undefined)	0.311% (inactive)	–
O=C(CCl)NNc1cccc(Cl)n1	4.76% (inactive)	–
COc1ccc(NC(=O)CCCN2C(=O)C(c3ccccc3)Oc3cccnc32)cc1 (centres undefined)	0.496% (inactive)	–
O=C(NCCc1ccc(Cl)cc1)c1cccc(N2CCCC2=O)c1	4.1% (inactive)	–
COc1cccc(/C=N/Nc2ccc(Cl)nn2)c1	-15.1% (inactive)	–
CC1CCN(C(=O)/C(=C\c2ccccc2)NC(=O)c2ccccc2)CC1	4.98% (inactive)	–
Cc1ccc(C)c(-n2c(SCC(=O)O)nc3sc4c(c3c2=O)CCCC4)c1	-15.4% (inactive)	–
COC(=O)COc1ccc(S(=O)(=O)Nc2ccc(NC(C)=O)cc2)cc1	-5.35% (inactive)	–
Cc1cc(C)nc(-n2nc(C)cc2NC(=O)c2ccc(F)cc2F)n1	–	3.16 µM (active)
COc1ccc(NC(=O)CN(C)C(=O)CNC(=O)C2CCCCC2)cc1	0.357% (inactive)	–
CCCCC(=O)NCc1ccc(F)cc1	-3.24% (inactive)	–
O=C(N/N=C\C1CC=CCC1)c1ccc(Br)o1 (centres undefined)	-10.9% (inactive)	–
Cc1ccc(OCC(=O)Nn2cnc3ccccc32)cc1	-19% (inactive)	–
Cc1ccc(SCc2c(C(=O)N/N=C/C3CC=CCC3)nnn2-c2nonc2N)cc1 (centres undefined)	-5.45% (inactive)	–
O=C(/C=C/c1ccc([N+](=O)[O-])o1)NNC(=O)c1ccc(F)cc1	–	4.47 µM (active)
Cc1nc2ccc(S(=O)(=O)N(C)CC(=O)NC(C)c3ccccc3)cc2s1 (centres undefined)	13.1% (inactive)	–
COc1ccc(NC(=O)C2CCC(CNC(=O)[C@@H]3Cc4ccccc4CN3)CC2)cc1 (some centres undefined)	-7.43% (inactive)	–
COc1cc(/C=N/Nc2ccc(C)cc2)cc(Br)c1O	-1.91% (inactive)	–
CCCCNC(=S)NNC(=O)c1cc(C)on1	–	11.2 µM (active)

Structure (SMILES)	activity, negative = inhibition	Potency
CCCC(=O)Nc1cccc(NC(=S)NC(=O)C(C)Oc2ccc(Cl)cc2Cl)c1 (centres undefined)	–	2.82 µM (active)
CCCn1c(C(C)Nc2nc(-c3ccc(C)cc3)cs2)nc2cc(Cl)c(N3CCCCC3)cc21 (centres undefined)	-9.71% (inactive)	–
O=C(CO/N=C/c1ccccc1OC(F)F)NC1CCCC1	-0.0109% (inactive)	–
CC1CN(C(=S)Nc2ccccc2F)CC(C)O1 (centres undefined)	0.303% (inactive)	–
Oc1ccc(-n2nnnc2SCc2c(F)cccc2Cl)cc1	-5.26% (inactive)	–
CCOc1nc(-c2ccc(OC)cc2)ccc1-c1noc(-c2cc(OC)c(OC)c(OC)c2)n1	-19.4% (inactive)	–
O=C(CCCCCNC(=O)c1ccccc1)N/N=C/c1ccccc1	-1.19% (inactive)	–
Cc1cccc(C(=O)NNC(=O)c2cccc([N+](=O)[O-])c2)c1	-2.22% (inactive)	–
COc1cc(NC(=O)CSc2ccc(-c3cccnc3)nn2)cc(OC)c1	-0.546% (inactive)	–
COc1ccccc1NC(=O)/C=C/C(=O)O	0.849% (inactive)	–
COc1c(Cl)cc(C(=O)Nc2ccc(Cl)cn2)cc1Cl	21.3% (inactive)	–
CN1CCN(C(=O)c2cnn(-c3ccccc3)c2NC(=O)c2ccc([N+](=O)[O-])cc2)CC1	-10.9% (inactive)	–
O=C(Nc1ccccc1C(F)(F)F)N1CCCC1c1cccnc1 (centres undefined)	-1.56% (inactive)	–
COc1ccc(C(=O)CSc2nnc(COc3ccccc3)n2Cc2ccco2)cc1	-4.45% (inactive)	–
Brc1ccc2ncnc(NCc3cccnc3)c2c1	3.99% (inactive)	–
CCCN1CNC(=S)N(CCc2ccccc2)C1	–	3.16 µM (active)
CC(=O)c1c(C)[nH]c(=S)c(C#N)c1-c1ccc(F)cc1	-8.92% (inactive)	–
O=C(NC1CC1)C(Cc1ccccc1)NS(=O)(=O)c1ccccc1F (centres undefined)	-1.56% (inactive)	–
NC(=O)c1oc2ccccc2c1NC(=O)Cc1ccccc1	-5.97% (inactive)	–
Cc1csc(-c2coc3cc(O[C@@H]4O[C@H](CO)[C@@H](O)[C@@H](O)[C@H]4O)ccc3c2=O)n1	–	15.8 µM (active)
